The entries come from a sample that favours hits as a whole.
14-3-3g Raf = modulators of 14-3-3 gamma protein binding, primary screen, biochemical, fluorescence polarization; 14-3-3 protein gamma (Homo sapiens), P61981; FP, 14-3-3gamma / TMR-pS259-Raf peptide binding; inhibition, % at 40 µM; 160,000 compounds, 0.19% hits; in the data active means inhibition above about 30%
Target sequence (P61981 whole entry, looked up): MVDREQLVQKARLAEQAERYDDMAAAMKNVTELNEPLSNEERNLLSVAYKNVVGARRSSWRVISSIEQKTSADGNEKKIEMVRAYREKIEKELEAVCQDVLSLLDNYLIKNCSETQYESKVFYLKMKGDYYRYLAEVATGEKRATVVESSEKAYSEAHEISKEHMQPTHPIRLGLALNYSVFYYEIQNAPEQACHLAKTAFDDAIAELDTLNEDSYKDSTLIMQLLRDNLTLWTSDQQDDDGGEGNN
Hits are given with their value; – = inactive; + = active, no number; ! = not active in a repeat.

SMILES	14-3-3g Raf
CCC1=NNc2cccc3c(OC)ccc1c23	141.8
CCSc1nnc2c(n1)OC(c1cccc(C)n1)Nc1ccccc1-2 (stereo unspecified)	–
Cc1ccc(C2=NN(S(C)(=O)=O)C(c3ccccc3Cl)C2)cc1 (stereo unspecified)	–
COc1ccc(S(=O)(=O)NCCC(=O)NCc2cccs2)cc1	–
CCCN(CCC)S(=O)(=O)c1ccc(NC(=O)C2c3ccccc3Oc3ccccc32)cc1	–
COCCCNC(=O)CSc1ccc2c3c(cccc13)C(=O)c1ccccc1-2	105
O=[N+]([O-])c1ccc(N2CCCCC2)cc1NCc1ccc(Cl)cc1	–
CCCCCn1c2ccccc2c2nc3ccccc3nc21	–
Cn1cnc2cc(NCc3ccccn3)ccc21	–
COc1ccc(NC(=O)C2=C(C)NC3=C(C(=O)CC(c4ccc(OC)c(OC)c4)C3)C2c2cccc(C(F)(F)F)c2)cc1 (stereo unspecified)	–
O=C(CCn1c(=S)[nH]c2ccccc2c1=O)NCc1cccnc1	–
O=C(c1ccc(F)cc1)c1cccnc1	66
O=C1CC(c2ccc(-c3ccccc3)cc2)c2cc(Br)c3ccccc3c2N1 (stereo unspecified)	–
CCN=C1SC(CC(=O)Nc2ccc(F)cc2)C(=O)N1CC (stereo unspecified)	–
CC1=C(C(=O)Nc2ccccc2)C(c2cccs2)n2nc(SCc3ccccc3Cl)nc2N1 (stereo unspecified)	–
O=C(Nc1cccc(C(F)(F)F)c1)c1ccc(NC(=O)c2cccc(Br)c2)cc1	–
Cc1ccc2c3c(ccc2n1)NC1=C(C(=O)CCC1)C3c1ccc2c(c1)OCO2 (stereo unspecified)	–
COc1ccc(C=Nc2ccccc2)cc1	–
CCOC(=O)CN1NC2(CCC(C(C)(C)CC)CC2)NC1=S (stereo unspecified)	–
N#Cc1c(N=Cc2cc([N+](=O)[O-])ccc2Cl)sc2c1CCCC2	–
Cc1ccc(S(=O)(=O)Nc2cc(C(=O)NCc3cccnc3)ccc2N2CCCCC2)cc1	37
CCCSc1nnc2c(n1)OC(c1cccs1)Nc1ccc(Br)cc1-2 (stereo unspecified)	–
COc1ccc(C2C(C(=O)c3cccs3)=C(O)C(=O)N2c2nnc(C)s2)cc1OC (stereo unspecified)	–
CCCCNC(=O)C1CCN(S(=O)(=O)c2cccc3nsnc23)CC1	–
COc1ccccc1NC(=O)c1cc2ccccc2c(C=Nc2ccc(OC(F)F)cc2)c1O	112
SMILES	14-3-3g Raf
CCCSc1nnc2c(n1)OC1(CCCC1)Nc1ccc(Br)cc1-2	–
CCOC(=O)c1ccc(NC(=O)c2oc(=O)c3ccccc3c2-c2ccc(C)cc2)cc1	–
Cc1cc(=O)oc(C)c1C(=O)NCc1ccccn1	44.5!
Cc1ccc(NC(=O)Cn2cnc3sc(C(=O)N4CCC(C(N)=O)CC4)c(C)c3c2=O)cc1Cl	–
OC(CN1CCOCC1)CN(c1ccccc1)c1ccccc1 (stereo unspecified)	92.3
CSc1nnc2c(n1)OC(c1ccccc1O)Nc1ccccc1-2 (stereo unspecified)	–
CSc1nnc2c(n1)OC(c1ccccc1F)Nc1ccc(Br)cc1-2 (stereo unspecified)	–
O=C(CSc1nc(O)cc(=O)[nH]1)N1CCCCCC1	–
O=C(Nc1ccc(S(=O)(=O)c2ccc(NC(=O)c3ccco3)cc2)cc1)c1ccco1	–
Cc1ccc(S(=O)(=O)Nc2cc(C(=O)NCCc3ccccc3)ccc2N2CCCCC2)cc1	–
O=C(O)c1cccc(NC2=C(N3CCCC3)C(=O)c3ccccc3C2=O)c1	–
CCCOc1ccc(C2/C(=C(/O)c3ccccc3)C(=O)C(=O)N2CCCN(C)C)cc1OC (stereo unspecified)	35
O=C(c1cc(C(=O)N2CCCc3ccccc32)cc([N+](=O)[O-])c1)N1CCCc2ccccc21	–
O=C(Cc1ccccc1Br)N(CCCN1CCOCC1)Cc1cccs1	–
COCc1oc2ccc(NS(=O)(=O)c3ccc(Cl)c([N+](=O)[O-])c3)cc2c1C(=O)OC	–
Cc1sc2ncn(CC(=O)N3CCN(c4ccccc4)CC3)c(=O)c2c1S(=O)(=O)N1CC(C)CC(C)C1 (stereo unspecified)	–
COC(=O)C1=C(C(=O)OC)C(c2cc([N+](=O)[O-])ccc2OCc2ccccc2Cl)c2sc(=O)[nH]c2S1 (stereo unspecified)	–
COc1ccc(S(=O)(=O)N2CCC(C(=O)NC(C)c3ccccc3)CC2)cc1OC (stereo unspecified)	–
CSc1nnc2c(n1)OC(c1ccc(OCC(=O)O)cc1)Nc1ccccc1-2 (stereo unspecified)	–
COc1ccc(S(=O)(=O)NCCC(=O)NCc2cccnc2)cc1	56
CCOC(=O)Cn1cc(C(=O)C2CC2)c2ccccc21	–
Cn1c(=O)c2c(nc(SCC(=O)NC(C)(C)C)n2Cc2cccc(Cl)c2)n(C)c1=O	–
CC1CCN(CCCn2c(=S)[nH]c3ncccc3c2=O)CC1	–
CCOc1ccc([N+](=O)[O-])cc1C1Nc2ccccc2-c2nnc(SC)nc2O1 (stereo unspecified)	38
CCN(CCNS(=O)(=O)c1ccc2c(c1)CCN2C(=O)C1CC1)c1ccccc1	–
SMILES	14-3-3g Raf
Cc1cc(C)n(C(=O)c2ccc(C(C)(C)C)cc2)n1	–
CCNC(=O)c1cc2c(=O)n3ccccc3nc2n(CC)c1=N	–
COC(=O)C1=C(C(=O)OC)C(c2cccc([N+](=O)[O-])c2)c2sc(=O)[nH]c2S1 (stereo unspecified)	34
C=CCOc1ccc(C2Nc3ccc(Br)cc3-c3nnc(SC)nc3O2)cc1 (stereo unspecified)	–
Cc1ccc(N2C(=O)CSC2c2ccccn2)cc1F (stereo unspecified)	–
Cc1c(Cl)c(C)c([N+](=O)[O-])c(O)c1C=Nc1cccc(C(=O)O)c1	–
CC(C)(C)N1C(=O)c2ccc(S(=O)(=O)c3ccc4c(c3)C(=O)N(C(C)(C)C)C4=O)cc2C1=O	–
O=C(O)CCc1nn2c3ccccc3n(CC(=O)c3ccc(Br)cc3)c2nc1=O	–
Cc1cccc(CCN=c2c([N+](=O)[O-])nn(-c3ccc4c(c3)OCCO4)n2O)c1	72
Cc1c(C(=O)N2CCCCCC2)oc2ccc(S(=O)(=O)N3CCOCC3)cc12	–
CC(C)CCNC(=O)c1ccc(Cn2c(=S)[nH]c3cc4c(cc3c2=O)OCO4)cc1	–
C=CCSc1nnc2c(n1)OC(c1cccnc1)Nc1ccccc1-2 (stereo unspecified)	–
Cc1c(Cl)c(C)c([N+](=O)[O-])c(O)c1C=Nc1ccc(C(=O)O)cc1	45
COc1ccc(Br)cc1C1Nc2ccc(Br)cc2-c2nnc(SC)nc2O1 (stereo unspecified)	–
CC(C)(C)n1cnc2cc(NCc3ccccn3)ccc21	31.6
CCN(C(=O)c1cc2cc3ccc(OC)cc3nc2o1)c1cc(C)ccc1C	–
COc1ccc(C=Nc2ccco2)cc1	31.9
COC(=O)c1cc(C(=O)OC)cc(-n2c(C)cc(C(=O)CSc3nnc4sc5ccccc5n34)c2C)c1	–
CCOC(=O)c1ccc(NC(=O)c2c(NCc3ccc(C)o3)sc3c2CCC(C)C3)cc1 (stereo unspecified)	–
COc1ccc(-c2nc(CSCC(=O)N3CCC(C(N)=O)CC3)c(C)o2)cc1OC	–
CCSc1nnc2c(n1)OC(c1ccccc1C)Nc1ccccc1-2 (stereo unspecified)	41
O=C(O)CSc1nnc2c(n1)OC1(CCCC1)Nc1ccccc1-2	–
COc1ccc2c3c(cccc13)OCC2=O	–
CCOc1cc(C2Nc3ccccc3-c3nnc(SC)nc3O2)cc(Br)c1OCC (stereo unspecified)	–
O=C(CCCCCN1C(=O)c2ccccc2C1=O)Nc1ccc[nH]c1=O	–
